Measured values published in PubChem BioAssay (Tox21).
Records with an inconclusive call do not appear. Calls of active or inactive are those of the source. Unless noted, the call rests on the fitted dose curve.

Experiments:
[1] = Nuclear factor erythroid 2-related factor 2/antioxidant responsive element (Nrf2/ARE) small molecule agonists: qHTS cell viability counter screen in human keratinocytes (AID 1919968; active means well fitted curve in the direction sought with a large enough effect in the repeat runs; an effect the other way counts as inactive or inconclusive; further: nearly all actives have a fitted effect of over 55% in size)
Summary of the method: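 Measured as CellTiter-Fluor fluorescence, this readout tracks cytotoxicity in the same wells as the ARE-luciferase screen. HaCaT reporter cells (1,500/well) received compounds after a 5 h pre-incubation and were exposed for 23 h.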

[2] = Nuclear factor erythroid 2-related factor 2/antioxidant responsive element (Nrf2/ARE) small molecule agonists: luciferase reporter gene qHTS assay in human keratinocytes (AID 1919969); further: nearly all actives have a fitted effect of over 35% in size; further: potency means the concentration at half of the fitted maximal effect
[3] = target: Gonadotropin-releasing hormone receptor (Homo sapiens) (UniProt P30968); test: Human gonadotropin-releasing hormone receptor (GnRHR) small molecule agonists, calcium flux assay in GnRHR-HEK293 cells (AID 1920063); further: nearly all actives have a fitted effect of over 35% in size
Summary of the method: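 Fluorescence kinetics (480 nm excitation, 540 nm emission; 3 min, 1 s steps) report calcium mobilisation in human GnRHR-HEK293 cells in agonist mode. Dye incubation: 1 h, 37 C.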

[4] = target: KiSS-1 receptor (Homo sapiens) (UniProt Q969F8); test: Human kisspeptin (KISS1R) small molecule agonists, calcium flux assay in KISS1R-HEK293 cells (AID 1920064; active means well fitted curve in the direction sought with a large enough effect in the repeat runs; an effect the other way counts as inactive or inconclusive)
Summary of the method: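 Measures KISS1R agonism through calcium-sensitive dye fluorescence in stably transfected HEK293 cells, read for 3 min after pin-tool compound delivery; 15-point titrations in triplicate.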

[5] = G protein-coupled receptor (GPCR) small molecule agonists, calcium flux assay: HEK293 wild type cell line counter screen (AID 1920065)
Summary of the method: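 Readout: fluorescence at 480 nm excitation/540 nm emission, sampled at 1 s intervals for 3 min. Cells had been cultured 18 h, then dye-loaded 1 h at 37 C before compound or ATP addition.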

[6] = p53 small molecule agonists, cell-based qHTS assay with human liver microsomes (AID 1963577);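 further: p53 response element beta-lactamase reporter cells with liver microsomes plus NADPH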
Summary of the method: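 With metabolic activation: human liver microsomes (0.5 mg/mL final) plus NADPH (0.5 mg/mL final) added alongside compounds to p53RE-bla cells; 16 h 37 C exposure; beta-lactamase read by LiveBLAzer fluorescence.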

[7] = p53 small molecule agonists, cell-based qHTS assay with rat liver microsomes (AID 1963578)
Summary of the method: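 Metabolic activation by rat liver microsomes and NADPH, each 0.5 mg/mL final, added right after compounds to p53RE-bla reporter cells (4,000/well, plated 5 h earlier). 16 h at 37 C, then LiveBLAzer substrate for 2 h at room temperature in the dark; fluorescence read-out.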

[8] = p53 small molecule agonists, cell-based qHTS assay with human liver microsomes: qHTS cell viability counter screen (AID 1963579); further: nearly all actives have a fitted effect of over 45% in size
Summary of the method: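 Metabolic activation used human liver microsomes and NADPH, both 0.5 mg/mL final, over 16 hours at 37 C on p53RE-bla cells (4,000/well). Cytotoxicity measured by CellTiter-Glo luminescence, 30 min at room temperature.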

[9] = p53 small molecule agonists, cell-based qHTS assay with rat liver microsomes: qHTS cell viability counter screen (AID 1963580); further: nearly all actives have a fitted effect of over 45% in size
Summary of the method: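 p53RE-bla HCT-116 cells were exposed 16 h at 37 C to compounds with rat liver microsomes (0.5 mg/mL) and NADPH (0.5 mg/mL). Viability was measured in the same wells as ATP content by CellTiter-Glo luminescence.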

[10] = p53 small molecule agonists, cell-based qHTS assay: qHTS cell viability counter screen (AID 1963581); further: nearly all actives have a fitted effect of over 45% in size
Summary of the method: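 In the same plates used for the p53 bla reporter, HCT-116 cells given compounds for 16 h at 37 C received CellTiter-Glo; luminescence was recorded 30 min later at room temperature.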

[11] = p53 small molecule agonists, cell-based qHTS assay (AID 1963582; active means well fitted activation curve with a large enough effect in the signal ratio in the repeat runs, not every such curve was filed as active; the % refers to the signal ratio)
Summary of the method: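 Compounds are pin-transferred in DMSO onto p53RE-bla cells and incubated 16 h at 37 C. The B/G FRET beta-lactamase substrate is then applied for 2 h at RT and fluorescence recorded.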

[12] = target: 5-hydroxytryptamine receptor 2A (Homo sapiens) (UniProt P28223); test: 5-hydroxytryptamine receptor 2A (HTR2A) small molecule antagonists, cell-based qHTS assay (AID 1963586); further: nearly all actives have a fitted effect of over 45% in size
Summary of the method: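 Antagonist-mode intracellular calcium assay: DOI (4 nM) added after 5 min compound pre-incubation at room temperature to dye-loaded HTR2A-CHO cells. Fluorescence followed for 3 min, sampled every second.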

[13] = target: 5-hydroxytryptamine receptor 2A (Homo sapiens) (UniProt P28223); test: 5-hydroxytryptamine receptor 2A (HTR2A) small molecule agonists, cell-based qHTS assay (AID 1963587); further: nearly all actives have a fitted effect of over 30% in size
Summary of the method: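 CHO cells stably expressing human HTR2A, plated 18 h, loaded with calcium dye 1 h at 37 C. Agonist mode: compounds added and intracellular calcium fluorescence recorded kinetically for 2 min at 1 sec intervals.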

[14] = target: Muscarinic acetylcholine receptor M1 (Homo sapiens) (UniProt P11229); test: Cholinergic receptor muscarinic 1 (CHRM1) small molecule antagonists, cell-based qHTS assay (AID 1963588); further: nearly all actives have a fitted effect of over 40% in size
Summary of the method: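 CHRM1-CHO calcium-flux assay, antagonist mode. Cells were seeded 18 h, dye-loaded 1 h at 37 C and given compound for 5 min at RT, then acetylcholine was added at 50nM. FDSS fluorescence was read 3 min; 15 concentrations, three runs.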

[15] = target: Muscarinic acetylcholine receptor M1 (Homo sapiens) (UniProt P11229); test: Cholinergic receptor muscarinic 1 (CHRM1) small molecule agonists, cell-based qHTS assay (AID 1963589); further: nearly all actives have a fitted effect of over 35% in size
Summary of the method: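 Each compound was tested at 15 concentrations across three independent runs on dye-loaded CHO cells stably expressing human CHRM1, reading intracellular calcium fluorescence kinetically at 1 sec intervals.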

[16] = cAMP Responsive Elements (CRE) small molecule agonists, cell-based qHTS assay (AID 1963590)
Summary of the method: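 Cell line: CRE-bla HEK 293T; medium DMEM/10% dialyzed FBS/0.1 mM NEAA/1 mM pyruvate/25 mM HEPES; 3 h compound exposure; beta-lactamase FRET readout after 2 h substrate loading at RT.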

[17] = cAMP Responsive Elements (CRE) small molecule antagonists, cell-based qHTS assay (AID 1963591; active means well fitted inhibition curve with a large enough effect in the signal ratio in the repeat runs, not every such curve was filed as active; the % refers to the signal ratio)
Summary of the method: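 Inhibition of NKH477-driven (0.25 uM final) CRE-beta-lactamase signal in HEK293T cells, 3 h compound exposure at 37 °C, detected by FRET substrate fluorescence.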

[18] = target: Beta-2 adrenergic receptor (Homo sapiens) (UniProt P07550); test: Adrenergic beta2 receptor (ADRB2) small molecule antagonists, cell-based qHTS assay (AID 1963592); further: series mostly up to about 92 µM; nearly all actives have a fitted effect of over 50% in size
Summary of the method: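 Cells (CHO, stable ADRB2 overexpression) incubated 18-20hr at 37C; compounds added from DMSO; agonist mix (1nM isoproterenol, 100uM IBMX, 25uM Ro-20-1724) added; 0.5hr RT; d2-cAMP and anti-cAMP-cryptate added; 1hr RT; 665/615 nm read.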

[19] = target: Beta-2 adrenergic receptor (Homo sapiens) (UniProt P07550); test: Adrenergic beta2 receptor (ADRB2) small molecule agonists, cell-based qHTS assay (AID 1963593);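 further: CHO cells stably overexpressing human ADRB2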
Summary of the method: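 CHO cells stably over-expressing ADRB2 were plated overnight at 37C, then dosed with compounds plus a stimulation mix containing 100uM IBMX and 25uM Ro-20-1724 for 0.5hr at room temperature. cAMP was measured by HTRF competition, 1hr.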

[20] = target: D(2) dopamine receptor (Homo sapiens) (UniProt P14416); test: Dopamine D2 receptor (DRD2) small molecule agonists, cell-based qHTS assay (AID 1963594); further: nearly all actives have a fitted effect of over 35% in size
Summary of the method: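 HEK293 cells stably expressing human DRD2, pre-treated with PDE inhibitor Ro20-1724 (0.1 mM final) and compound 10 min at room temperature, then stimulated with NKH477 (200nM […]) for 30 min. cAMP read by HTRF (665/620 nm).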
On the % scale 0 is the no-effect control and ±100 the full control effect.

Sequence of KiSS-1 receptor (Homo sapiens) (Q969F8 whole entry, looked up): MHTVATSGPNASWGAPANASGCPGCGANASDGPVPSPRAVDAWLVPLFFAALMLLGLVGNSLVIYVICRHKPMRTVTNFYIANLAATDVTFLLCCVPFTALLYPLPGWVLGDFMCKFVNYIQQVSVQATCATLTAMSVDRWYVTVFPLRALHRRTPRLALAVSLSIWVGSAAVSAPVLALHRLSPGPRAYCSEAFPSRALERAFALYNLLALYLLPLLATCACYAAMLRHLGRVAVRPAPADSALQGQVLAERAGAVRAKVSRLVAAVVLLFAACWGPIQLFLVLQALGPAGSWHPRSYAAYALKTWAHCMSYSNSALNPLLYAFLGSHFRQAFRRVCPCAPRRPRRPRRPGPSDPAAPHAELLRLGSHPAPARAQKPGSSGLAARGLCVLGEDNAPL
Sequence of 5-hydroxytryptamine receptor 2A (Homo sapiens) (P28223 whole entry, looked up): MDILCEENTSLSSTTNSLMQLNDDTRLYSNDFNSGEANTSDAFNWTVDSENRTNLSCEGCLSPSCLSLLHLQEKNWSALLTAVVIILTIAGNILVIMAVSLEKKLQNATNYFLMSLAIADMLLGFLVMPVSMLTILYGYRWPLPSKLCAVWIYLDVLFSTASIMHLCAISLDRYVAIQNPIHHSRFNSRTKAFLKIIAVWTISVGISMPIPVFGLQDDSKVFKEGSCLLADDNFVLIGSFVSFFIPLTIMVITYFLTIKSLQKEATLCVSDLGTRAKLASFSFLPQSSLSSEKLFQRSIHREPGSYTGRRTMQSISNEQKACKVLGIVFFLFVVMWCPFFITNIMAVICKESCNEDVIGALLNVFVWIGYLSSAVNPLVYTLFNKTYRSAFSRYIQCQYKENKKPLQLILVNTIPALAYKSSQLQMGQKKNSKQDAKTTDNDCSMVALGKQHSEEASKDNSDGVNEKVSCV
Sequence of D(2) dopamine receptor (Homo sapiens) (P14416 whole entry, looked up): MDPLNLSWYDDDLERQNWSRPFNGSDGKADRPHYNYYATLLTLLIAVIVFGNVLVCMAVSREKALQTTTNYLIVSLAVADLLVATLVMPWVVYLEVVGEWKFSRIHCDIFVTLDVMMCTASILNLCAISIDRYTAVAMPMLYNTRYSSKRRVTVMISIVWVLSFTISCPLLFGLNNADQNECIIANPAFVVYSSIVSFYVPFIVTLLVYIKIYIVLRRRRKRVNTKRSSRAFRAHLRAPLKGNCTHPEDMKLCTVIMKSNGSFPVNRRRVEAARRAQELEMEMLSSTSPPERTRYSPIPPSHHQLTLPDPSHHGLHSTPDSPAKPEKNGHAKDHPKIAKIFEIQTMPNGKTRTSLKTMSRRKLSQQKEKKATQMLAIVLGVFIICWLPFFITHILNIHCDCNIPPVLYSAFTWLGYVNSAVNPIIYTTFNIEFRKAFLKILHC
Sequence of Beta-2 adrenergic receptor (Homo sapiens) (P07550 whole entry, looked up): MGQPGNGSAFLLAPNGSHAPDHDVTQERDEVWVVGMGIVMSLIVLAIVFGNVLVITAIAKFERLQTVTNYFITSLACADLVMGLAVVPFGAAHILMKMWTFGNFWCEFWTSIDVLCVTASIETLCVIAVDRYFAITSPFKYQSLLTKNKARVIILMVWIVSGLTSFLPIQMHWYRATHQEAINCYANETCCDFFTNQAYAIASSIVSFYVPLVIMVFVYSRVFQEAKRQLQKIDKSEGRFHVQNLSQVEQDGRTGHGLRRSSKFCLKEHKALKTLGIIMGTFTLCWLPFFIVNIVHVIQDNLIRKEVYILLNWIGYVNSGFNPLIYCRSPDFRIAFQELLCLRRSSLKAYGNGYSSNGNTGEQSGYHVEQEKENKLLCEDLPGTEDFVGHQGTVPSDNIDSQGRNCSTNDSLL
Sequence of Muscarinic acetylcholine receptor M1 (Homo sapiens) (P11229 whole entry, looked up): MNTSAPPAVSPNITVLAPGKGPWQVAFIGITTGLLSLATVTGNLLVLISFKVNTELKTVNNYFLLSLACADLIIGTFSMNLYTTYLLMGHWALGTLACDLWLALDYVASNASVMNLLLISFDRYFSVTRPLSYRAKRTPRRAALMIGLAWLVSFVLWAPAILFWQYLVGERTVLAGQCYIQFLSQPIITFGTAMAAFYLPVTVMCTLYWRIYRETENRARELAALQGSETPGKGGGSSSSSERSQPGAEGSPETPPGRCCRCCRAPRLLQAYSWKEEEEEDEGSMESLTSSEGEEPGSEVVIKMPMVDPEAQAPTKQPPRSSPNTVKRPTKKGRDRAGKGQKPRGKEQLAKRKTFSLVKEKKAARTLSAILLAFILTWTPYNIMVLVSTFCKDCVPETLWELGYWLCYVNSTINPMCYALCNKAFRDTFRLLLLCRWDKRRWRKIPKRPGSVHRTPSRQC
Sequence of Gonadotropin-releasing hormone receptor (Homo sapiens) (P30968 whole entry, looked up): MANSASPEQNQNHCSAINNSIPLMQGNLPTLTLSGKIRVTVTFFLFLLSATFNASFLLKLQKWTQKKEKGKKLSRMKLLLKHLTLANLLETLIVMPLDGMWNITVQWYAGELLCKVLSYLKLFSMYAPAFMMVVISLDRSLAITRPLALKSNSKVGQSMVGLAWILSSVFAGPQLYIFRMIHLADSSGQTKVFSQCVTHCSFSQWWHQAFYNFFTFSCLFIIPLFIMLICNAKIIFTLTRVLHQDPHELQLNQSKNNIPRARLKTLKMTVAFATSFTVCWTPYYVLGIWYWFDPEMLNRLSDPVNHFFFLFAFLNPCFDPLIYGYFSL

N[C@@H](CSSC[C@H](N)C(=O)O)C(=O)O
inactive: activity change, negative = cytotoxicity [1] -0.627% [at 0.349 µM] | activity change [3] 1.59% [at 0.217 µM, hits give high values] | activation [4] -0.737% [at 0.29 µM] | activation [5] -0.257% [at 0.217 µM] | activation [6] 0.648% [at 0.249 µM] | activation [7] -1.5% [at 0.249 µM] | activity change, negative = cytotoxicity [8] 1.19% [at 0.249 µM] | activity change, negative = cytotoxicity [9] -2.37% [at 0.249 µM] | activity change, negative = cytotoxicity [10] 0.512% [at 0.249 µM] | activation [11] 2.6% [at 0.249 µM] | activity, negative = inhibition [12] -6.07% [at 0.233 µM] | activation [13] 4.74% [at 0.292 µM] | activity, negative = inhibition [14] 11.3% [at 0.232 µM] | activation [15] 1.52% [at 0.29 µM] | activation [16] 0.0077% [at 0.349 µM] | activity change, negative = inhibition [17] -2.16% [at 0.349 µM] | activity change, negative = inhibition [18] 8.85% [at 0.349 µM] | activation [19] -18.9% [at 0.349 µM] | activation [20] -4.71% [at 0.349 µM]
active: Potency [2] 376 nM

CC1(C)CO[C@@H](CC(=O)O)CN1
inactive: Potency [1] | Potency [2] | Potency [3] | Potency [4] | Potency [5] | Potency [6] | Potency [7] | Potency [8] | Potency [9] | Potency [10] | Potency [11] | Potency [12] | Potency [13] | Potency [14] | Potency [15] | Potency [16] | Potency [17] | Potency [18] | Potency [19] | Potency [20]

C=CC(=O)NCOCC(C)C
inactive: Potency [1] | Potency [2] | Potency [3] | Potency [4] | Potency [5] | Potency [6] | Potency [7] | Potency [8] | Potency [9] | Potency [10] | Potency [11] | Potency [12] | Potency [13] | Potency [14] | Potency [15] | Potency [16] | Potency [17] | Potency [18] | Potency [19] | Potency [20]

CC(C)(O)C(=O)O
inactive: Potency [1] | Potency [2] | Potency [3] | Potency [4] | Potency [5] | Potency [6] | Potency [7] | Potency [8] | Potency [9] | Potency [10] | Potency [11] | Potency [12] | Potency [13] | Potency [14] | Potency [15] | Potency [16] | Potency [17] | Potency [18] | Potency [19] | Potency [20]

CCc1cccc(CC)c1NC(=O)C(=O)O
inactive: Potency [1] | Potency [2] | Potency [3] | Potency [4] | Potency [5] | Potency [6] | Potency [7] | Potency [8] | Potency [9] | Potency [10] | Potency [11] | Potency [12] | Potency [13] | Potency [14] | Potency [15] | Potency [16] | Potency [17] | Potency [18] | Potency [19] | Potency [20]
